An excerpt weighted towards active compounds, which were near 3.6% of everything screened.
mHTT CaM bind = disrupts binding of mutant huntingtin to calmodulin; P42858; AlphaScreen His-mHTT/GST-CaM binding, luminescence; inhibition, % at 15 µM; 3.6% of 190,000 active; AID 1671202;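 note: 0% = both proteins with DMSO and 100% = one protein alone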
Pf apPOL inh = Pf-apPOL DNA polymerase inhibition; Recombinant Pf-apPOL, molecular beacon fluorescence, 1.5 h; inhibition, % at 10 µM; 0.25% of 210,000 active; AID 1794808
* hit, by the source's call; ! = repeats disagree. Cut-off read from the data, not from the text of the source: active = inhibition above about 50%; inactive = the rest.

How did CC(=O)c1ccc2c(c1)C1C=CCC1C(c1cc3c(cc1Br)OCO3)N2 (stereo not drawn) do in these assays?
mHTT CaM bind: 28; Pf apPOL inh: -3

Results for CCN1CCN(Cc2ccc(N(CC)CC)cc2)CC1 ?
mHTT CaM bind: 69*; Pf apPOL inh: 38

What do the screens show for `Cc1ccc(CSc2nc3[nH]ncc3c(=O)n2-c2cccc(Cl)c2)cc1`?
mHTT CaM bind: 38; Pf apPOL inh: -12

Results for COc1cccc(CN2CCc3c(cc(C(=O)Nc4ccc(F)cc4C)n3C)C2)c1 ?
mHTT CaM bind: 65*; Pf apPOL inh: -6

How did CCc1ccc(C2C(C#N)=C(SCC(=O)c3ccc([N+](=O)[O-])cc3)NC(C)=C2C(C)=O)cc1 (stereo not drawn) do in these assays?
mHTT CaM bind: 60*; Pf apPOL inh: 2

How did O=C(c1cccnc1)N1CCCC2(C1)Nc1ccccc1NC2=NCc1ccccc1 (stereo not drawn) do in these assays?
mHTT CaM bind: 46; Pf apPOL inh: -5

Results for Cc1ccc(C2=N/C(=C\c3ccc(Cl)cc3)C(=O)O2)cc1 ?
mHTT CaM bind: -2; Pf apPOL inh: -2

Results for COc1ccc(-c2[nH]n(-c3nc4ccccc4s3)c(=O)c2C=NCc2ccco2)cc1 ?
mHTT CaM bind: 6; Pf apPOL inh: -7

What do the screens show for `CCOc1ccccc1CN1CCc2nc(N3CCN(CC)CC3)ncc2C1`?
mHTT CaM bind: 26; Pf apPOL inh: -1

How did Cn1nc(C(=O)NCc2ccccc2)c2c1CCN(C(=O)Cc1ccccc1)C2 do in these assays?
mHTT CaM bind: 43; Pf apPOL inh: -6

Results for COCCN1C(=O)c2ccccc2C(C(=O)N(C)C2CCCCC2)C1c1ccc(F)cc1 (stereo not drawn) ?
mHTT CaM bind: 5; Pf apPOL inh: 1

How did NC(=NO)c1csc(-c2ccc(F)cc2F)n1 do in these assays?
Pf apPOL inh: -8

How did Cc1ccc(Nc2c3c4c(cccc4n(C)c2=O)C(=O)c2ccccc2-3)cc1 do in these assays?
mHTT CaM bind: 36; Pf apPOL inh: -2

Results for Cc1cc(NC(=O)/C=C/c2ccccc2)nc2c1c(=O)oc1ccccc12 ?
mHTT CaM bind: 4; Pf apPOL inh: 6

How did CCCCCCCCCn1cc[n+](CCCCCCCCC)c1C do in these assays?
mHTT CaM bind: 100*

What do the screens show for `COc1ccc(-c2nnc(C)c(NCc3ccccc3)n2)cc1`?
mHTT CaM bind: 41; Pf apPOL inh: -4

How did COc1cccc(C2Oc3ccccc3C3CC(c4cccs4)=NN32)c1O (stereo not drawn) do in these assays?
mHTT CaM bind: 51*; Pf apPOL inh: 8

What do the screens show for `N#C/C(=C\c1c[nH]c2ccccc12)c1[nH]nc(N)c1C#N`?
mHTT CaM bind: 54*; Pf apPOL inh: 1

Results for Cc1ccc(C2=NN(C(=O)CN3CCOCC3)C(c3ccccc3F)C2)c(C)c1 (stereo not drawn) ?
mHTT CaM bind: 24; Pf apPOL inh: 0

What do the screens show for `CN(C)c1ccc(C(=O)N2CCCC(c3ccnc(Nc4ccccc4F)n3)C2)cc1` (stereo not drawn)?
mHTT CaM bind: 60*; Pf apPOL inh: -3

Results for O=C(Nc1nc(-c2ccccn2)cs1)c1nc2ccccc2s1 ?
mHTT CaM bind: 100*; Pf apPOL inh: -76

Results for CCOc1ccc(C(=O)Nc2ccccc2N2CCOCC2)cc1Br ?
mHTT CaM bind: -10; Pf apPOL inh: -6

Results for O=C1NN(c2ccccc2)C(=O)/C1=C/c1ccc(-c2ccccc2F)o1 ?
mHTT CaM bind: 10; Pf apPOL inh: -8

How did COc1cccc(N2C(=O)CCC2(C)C(=O)NCCC(C)C)c1 (stereo not drawn) do in these assays?
mHTT CaM bind: 0; Pf apPOL inh: -1

How did COc1ccccc1C1CC(c2ccccc2)Nc2nc(N)nn21 (stereo not drawn) do in these assays?
mHTT CaM bind: -8; Pf apPOL inh: -1

How did CC(=O)Nc1cc(C(=O)NCC(C)C)c2ccc(C)nc2c1 do in these assays?
mHTT CaM bind: 21; Pf apPOL inh: 18

What do the screens show for `Cc1ccc(NC(=O)C2CC(=O)N(CCc3c[nH]c4ccc(Cl)cc34)C2)cc1` (stereo not drawn)?
mHTT CaM bind: 62*; Pf apPOL inh: 2

How did Cc1ccc(NC2=CC(=NS(=O)(=O)c3ccc(F)cc3)c3ccccc3C2=O)cc1 do in these assays?
mHTT CaM bind: 88*; Pf apPOL inh: -4

How did Cc1nc2c(C(=O)NCc3ccccc3)cnn2c(C)c1Cc1cccc(Br)c1 do in these assays?
mHTT CaM bind: 66*; Pf apPOL inh: -6

Results for O=C(CN1C(=O)/C(=C/c2ccccc2F)Sc2ccccc21)N1CCCCC1 ?
mHTT CaM bind: -4; Pf apPOL inh: 1

How did COc1ccc(C(=O)Nc2c3c(nn2-c2ccc(C)cc2C)CSC3)cc1 do in these assays?
mHTT CaM bind: 8; Pf apPOL inh: -74

How did CCCn1cc2c3c(cccc31)CN(C(=O)Cc1ccc(OC)cc1)CC2 do in these assays?
mHTT CaM bind: 57*; Pf apPOL inh: -2

What do the screens show for `O=S(=O)(CCc1ccccc1)NCC(O)Cc1ccccc1` (stereo not drawn)?
mHTT CaM bind: -9; Pf apPOL inh: -7

What do the screens show for `COc1ccc(-c2[nH]ncc2-c2cnc(C)s2)c(O)c1`?
mHTT CaM bind: 7; Pf apPOL inh: -18

How did CCOc1cc(C=C2C(=O)c3ccccc3C2=O)cc(Br)c1O do in these assays?
mHTT CaM bind: 66*; Pf apPOL inh: -4

What do the screens show for `CC(=O)Nc1ccc(S(=O)(=O)NCCC2CCN(C(=O)c3ccccc3)CC2)cc1`?
mHTT CaM bind: 39; Pf apPOL inh: 0

What do the screens show for `CC(C)=NNc1nccc2ccccc12`?
mHTT CaM bind: 17

Results for Cc1ccc(Nc2nc(-c3ccccc3)cs2)cc1Cl ?
mHTT CaM bind: 54*; Pf apPOL inh: -7

How did O=C(NCc1ccc(Cl)cc1)c1cc2ccccc2c(=O)o1 do in these assays?
mHTT CaM bind: -3; Pf apPOL inh: -3

Results for Cc1c(C(=O)Nc2ccccc2)cc(-c2ccccc2)n1CCSCc1c(F)cccc1Cl ?
Pf apPOL inh: 2

Results for COCc1nn(CC2CC2)c2c1CN(C(=O)C(C)C)CC2 ?
mHTT CaM bind: 0; Pf apPOL inh: -1

What do the screens show for `CN1CCN(c2ncncc2N2CCC(C(=O)NCc3ccc(Cl)cc3)CC2)CC1`?
mHTT CaM bind: 98*; Pf apPOL inh: -3

What do the screens show for `CCC(=O)Oc1ccc2oc(=O)cc(-c3cc4cccc(OC)c4o3)c2c1`?
mHTT CaM bind: -1; Pf apPOL inh: 2

Results for Cc1ccc2[nH]c(=O)c(CCC(=O)N(C)C)cc2c1 ?
mHTT CaM bind: -6; Pf apPOL inh: -2

What do the screens show for `Cc1cccc(-c2noc(C3CCCN3C(=O)Cc3cccc(Cl)c3)n2)c1` (stereo not drawn)?
mHTT CaM bind: 79*; Pf apPOL inh: -6

What do the screens show for `CCCN1CCC(NCCc2ccc(Cl)cc2)CC1`?
mHTT CaM bind: -6; Pf apPOL inh: -8

Compound activity (PubChem)
